A selection: hits, their analogues and other compounds. The true share with any hit is near 2.2%.
APP transl inh: APP translation inhibition. SH-SY5Y APP 5'UTR-luciferase reporter, luminescence. hit rate 0.82% among 190,000. inhibition, % at 2 µM. AID 1285;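 active = inhibition above a set limit, derived from the sample mean plus 3 SD, cut at about 45% in these data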
Ba/F3 V617F tox: reduce viability of Ba/F3 cells dependent on JAK2V617F | inhibition, % at 5.6 µM | AID 1446 | hit rate 1.1% among 220,000 | Ba/F3 EpoR-JAK2V617F viability, ATP luminescence;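 active = inhibition above the campaign mean plus 3 SD over all tested compounds, cut at about 24% in these data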;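 note: cytokine-independent growth of Ba/F3 cells driven by EpoR plus mutant JAK2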
KLF5 inh: suppresses KLF5 promoter-driven expression; inhibition, % at 5 µM; hit rate 0.23% among 290,000; DLD-1 KLF5 promoter-luciferase reporter, luminescence;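 active = inhibition above a per-plate limit of that plate's mean compound inhibition plus 3 SD, cut at about 60% in these data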;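 note: higher means less KLF5 promoter-driven luciferase light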
IEC-6 tox: IEC-6 cytotoxicity, counter-screen for KLF5 inhibitors; luminescence viability; inhibition, % at 5 µM; hit rate 0.78% among 290,000; AID 1825; in the data active = inhibition above about 22%
aSyn 5UTR inh: MLPCN primary screen, SNCA 5' untranslated region | alpha-synuclein 5'UTR reporter, inhibitor activity | AID 1813 | hit rate 0.82% among 300,000 | inhibition, % (tested at 7.5 µM); in the data active = inhibition above about 60%;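 note: H4 neuroglioblastoma cells stably carrying SNCA 5'UTR luciferase fusion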
BaF3 tox: parental Ba/F3 viability inhibition as JAK2V617F counter-screen; CellTiter-Glo ATP luminescence; inhibition, % at 5.6 µM; hit rate 1.1% among 220,000; AID 1486;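 active = inhibition above a per-campaign cutoff, the mean inhibition of all tested compounds plus 3 SD, cut at about 27% in these data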
Hits are given with their value; – = inactive; · = no result given.

SMILES	APP transl inh	Ba/F3 V617F tox	KLF5 inh	IEC-6 tox	aSyn 5UTR inh	BaF3 tox
Cc1ccc(CSCC(=O)NCc2cccnc2)cc1	–	–	–	–	–	–
Cc1cc(C(=O)NCc2cc(F)cc3c2OCOC3)nn1C	·	–	–	–	–	–
Cc1cc(C)c(S(=O)(=O)NC(CC(=O)O)c2cccc([N+](=O)[O-])c2)c(C)c1 (stereo not drawn)	–	–	–	–	–	–
Cc1ccc(NC(=O)c2cc(-n3cnnc3)ccc2Cl)cc1	–	–	–	–	–	–
CC(=O)C1=NN(c2ccccc2)C(c2ccc3c(c2)OCO3)N1c1ccccc1 (stereo not drawn)	–	–	–	–	–	46
Cc1scc(C(=O)N/N=C/c2ccco2)c1C	–	–	–	–	–	–
Cc1ccc2nc(N(CCCN(C)C)C(=O)c3ccc4ncsc4c3)sc2c1	·	·	–	–	–	·
Clc1ccc(Cn2ncc3c(NCc4ccco4)ncnc32)c(Cl)c1	–	–	–	28	–	–
NC1=NC2(CCCCC2)N(c2cccc(Cl)c2)C(N)=N1	–	68	–	–	–	70
COc1ccccc1NC(=O)NC1CCCCCCC1	·	·	–	–	·	·
Cc1ccc(-c2cc[n+](Cc3ccccc3)cc2)cc1	–	85.2	–	–	·	73.3
COc1cc2nc(Nc3ccc(C)c(Cl)c3)nc(N)c2cc1OC	·	·	–	–	99	·
COc1ccccc1N=C1NC(=O)/C(=C/c2ccc(N(C)C)cc2)S1	·	·	–	–	–	·
O=C(NN=C1CCCCCC1)c1ccncc1	·	·	–	–	·	·
COc1ccc(C(=O)Nn2c(SCC(=O)NCC3CCCO3)nc3ccccc3c2=O)cc1 (stereo not drawn)	–	–	–	–	87	–
CC1Cc2ccccc2N1S(=O)(=O)c1cccc(C(=O)N2CC(=O)Nc3ccccc32)c1 (stereo not drawn)	·	–	–	–	–	–
COc1ccccc1-c1noc(-c2ccccc2C(=O)NCC2CCCO2)n1 (stereo not drawn)	·	·	–	–	–	·
CS(=O)(=O)N(CC(N)=O)c1cccc(Br)c1	–	–	–	–	–	92.6
Nc1c(Cl)ncnc1N/N=C/c1cccnc1	·	–	–	–	–	–
COc1cccc(C(=O)Cn2c(=N)n(C)c3ccccc32)c1	–	–	–	–	86	–
O=C(NNc1c2ccccc2nc2ccccc12)c1ccc(O)cc1O	–	72	–	–	–	77
CCC(c1nnnn1C1CCCCC1)N1CCN(C(=O)c2ccco2)CC1 (stereo not drawn)	·	·	–	–	–	·
CCCOc1ccc(CCCN=C(N)N)cc1Cl	·	25	–	–	–	46
CCc1ccc(NC(=O)C(NS(=O)(=O)c2ccc3c(c2)CCN3C(C)=O)C(C)C)cc1 (stereo not drawn)	·	·	–	–	–	·
CC(C)N1CSC(=S)N(Cc2ccccc2)C1	–	–	–	–	–	–
SMILES	APP transl inh	Ba/F3 V617F tox	KLF5 inh	IEC-6 tox	aSyn 5UTR inh	BaF3 tox
CN1/C(=C\C(=O)C[n+]2cccc(Br)c2)C(C)(C)c2ccccc21	–	66.5	–	–	–	66.7
NS(=O)(=O)c1ccc(-c2ccc(/C=N/NC(=O)c3ccc([N+](=O)[O-])cc3)o2)cc1	·	–	–	–	–	50
Cc1onc(-c2ccccc2)c1C(=O)NC(=S)NNC(=O)c1ccc(O)cc1O	–	98.2	–	–	64.1	71.7
Cc1ccc(-c2cnc(-c3ccncc3)o2)cc1	–	–	–	–	–	–
COC(=O)Oc1ccc(/C=C/C(=O)OC(C)C)cc1OC(=O)OC	–	71	–	–	–	35
COc1cc(Br)cc(/C=N/NC(=O)Cc2ccc(C(F)(F)F)cc2[N+](=O)[O-])c1O	–	–	–	–	68	–
Cc1ccc(C)c(N=Nc2ccc(O)c3ncccc23)c1	–	–	–	–	–	–
CCC(Oc1ccccc1)C(=O)Nc1cc(C(F)(F)F)ccc1N1CCOCC1 (stereo not drawn)	·	·	·	·	–	·
COc1cc(C(=O)N/N=C(\c2ccccc2)c2ccccn2)cc(OC)c1OC	82	–	–	–	81	–
O=C(Nc1nc2ccccc2[nH]1)c1ccc(F)cc1	–	–	–	–	–	–
COc1ccc(C(=O)N2C(=O)c3ccc(N)cc3C2=O)cc1	–	–	–	–	–	–
Cc1nc2scc(-c3ccccc3)c2c(=O)n1N	–	–	–	–	–	–
Cc1ccc(C#N)c(SCc2ccccc2F)n1	·	–	–	–	–	–
CCSc1nnc(NC(=O)c2nc(S(=O)(=O)Cc3ccc(F)cc3)ncc2Cl)s1	·	·	–	–	–	·
COc1cc(Cl)c(NS(=O)(=O)c2cc3[nH]c(=O)c(=O)[nH]c3cc2C)c(OC)c1	·	·	–	–	–	·

High-throughput results as filed in PubChem.
